# Bioassay records (PubChem)
# T cruzi growth-1 – blocks T. cruzi growth in NIH3T3 culture; inhibition, % at 8.34 µM; T. cruzi beta-gal in NIH3T3, GalScreen luminescence, 90 h; 5.9% of 77,000 active;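 active means mean inhibition above about 93%, with at least 55% of replicates each passing it, limit read from the data, passing the limit was not always enough; inconclusive means only one of those two conditions holds; inactive means neither condition holds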
# Pf Dd2 growth – P. falciparum Dd2 growth inhibition; SYBR Green, 72 h; active compounds read low; activity change, % at 10 µM; 2.3% of 94,000 active; AID 1159554; in the data active means activity change below about -80%; inconclusive means no clear call, values can overlap the other calls
# C diff growth – inhibitors of Clostridium difficile growth; Clostridium difficile clinical isolate growth, OD600, 24 h; active compounds read low; AID 1259249; 0.25% of 86,000 active; growth activity, negative = inhibition, % at 16 µg/mL (by protocol);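 active means mean growth activity at or below -80% and every replicate also at or below -80%; inconclusive means mean at or below -80% but some replicate above -80%; inactive means mean growth activity above -80%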;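 further: 0% = DMSO wells and -100% = levofloxacin 16 µg/mL wells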
# T cruzi growth-2 – inhibitors of T. cruzi proliferation | inhibition, % at 8.35 µM | AID 651739 | 72% of 5,600 active | T. cruzi beta-gal in NIH3T3, GalScreen luminescence, 90 h | shares compounds with T cruzi growth-1;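 active means mean replicate inhibition above about 95% and at least 55% of replicates individually reaching it, limit read from the data; inconclusive means only one of the two criteria is met; inactive means neither criterion is met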
# T cruzi growth-3 – Trypanosoma cruzi proliferation inhibition; inhibition, % at 2.09 µM; shares compounds with T cruzi growth-1; 21% of 5,600 active; T. cruzi beta-gal in NIH3T3, GalScreen luminescence, 90 h;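 active means mean inhibition above about 95%, with at least 55% of replicates also reaching it, limit read from the data; inconclusive means meets just one of the two conditions; inactive means meets neither condition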;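 further: plate controls were neutral control median for no effect and positive control median for full effect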
# NIH3T3 tox – cytotoxicity in mouse NIH/3T3 fibroblasts | shares compounds with T cruzi growth-1 | NIH/3T3 viability, CellTiter-Glo ATP luminescence, 90 h | cytotoxicity (signal decrease), % at 8.35 µM | 14% of 5,600 active | AID 651742;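 active means mean signal decrease across replicates above about 35% based on untreated-well scatter, with enough replicates individually passing, limit read from the data; inconclusive means no rule stated though some were filed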;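 further: 0% = median of neutral control wells and 100% = median of positive control wells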
# NIH3T3 tox 2 – NIH/3T3 (mouse) viability loss; 56% of 5,600 active; AID 651744; inhibition, % at 24.9 µM; shares compounds with T cruzi growth-1; NIH/3T3 viability, CellTiter-Glo ATP luminescence, 90 h;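 active means mean loss of cell viability signal at or above a set limit, and enough replicates individually reaching it; inconclusive means meets only the mean limit or only the replicate share; inactive means meets neither condition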;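 further: 0% = median of neutral control wells and 100% = median of positive control wells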
# Starred values were filed as active, the others as inactive; ? = inconclusive; nt = no result shown. Most compounds without a hit are left out; they make up all but 6.7% or so of the library.
SMILES,T cruzi growth-1,Pf Dd2 growth,C diff growth,T cruzi growth-2,T cruzi growth-3,NIH3T3 tox,NIH3T3 tox 2
Cc1noc(C)c1NC(=O)Nc1ccc2c(c1)C(=O)N([C@H](C)CO)C[C@H](C)[C@H](CN(C)C(=O)CCCN(C)C)OCCCC[C@H](C)O2,38,61,-2,nt,nt,nt,nt
C[C@@H]1CN([C@H](C)CO)C(=O)Cc2cc(NS(=O)(=O)c3ccccc3)ccc2O[C@H]1CN(C)C(=O)Nc1ccc2c(c1)OCO2,-8,-6,nt,nt,nt,nt,nt
O=C(Cc1cccnc1)N[C@H]1CC[C@@H](CCNS(=O)(=O)c2ccccc2Cl)O[C@@H]1CO,-7,-8,-1,nt,nt,nt,nt
CCCNC(=O)[C@H]1[C@H](CO)[C@H]2Cn3c(cccc3=O)[C@@H]1N2CCC(F)(F)F,2,nt,-3,nt,nt,nt,nt
C[C@@H]1CCCCO[C@H](CN(C)Cc2ccc(C(=O)O)cc2)[C@H](C)CN([C@H](C)CO)C(=O)c2cc(NC(=O)Nc3ccc(C(F)(F)F)cc3)ccc2O1,45,-46,-4,nt,nt,nt,nt
CN(C)CC(=O)Nc1ccc2c(c1)[C@H]1C[C@@H](CC(=O)NCc3ccccc3F)O[C@@H](CO)[C@H]1O2,24,-4,0,nt,nt,nt,nt
Cc1ccccc1S(=O)(=O)N1CC[C@@H]2[C@@H](CO)Nc3ccc(-c4ccccc4)cc3[C@@H]21,86,11,75,nt,nt,nt,nt
CO[C@@H](CN(C)C(=O)Nc1ccc(C(F)(F)F)cc1)[C@H](C)CN(Cc1ccccc1Cl)[C@H](C)CO,58,-36,nt,nt,nt,nt,nt
C[C@@H]1CN([C@@H](C)CO)C(=O)c2cc(NS(=O)(=O)c3ccc(F)cc3)ccc2O[C@@H](C)CCCCO[C@H]1CN(C)Cc1ccccc1,38,-26,2,nt,nt,nt,nt
O=S(=O)(N[C@H]1CC[C@@H](CCn2cc(-c3cccc(F)c3)nn2)O[C@H]1CO)c1ccc(Cl)cc1,111*,-42,nt,56,27,-13,18
C[C@@H]1CN([C@H](C)CO)C(=O)c2cc(NC(=O)Cc3ccccc3)ccc2O[C@@H]1CN(C)Cc1ccc(Cl)c(Cl)c1,109*,-3,9,109*,88,20,93*
C[C@@H]1CN([C@H](C)CO)C(=O)c2cc(NC(=O)Nc3cccc4ccccc34)ccc2O[C@H]1CN(C)Cc1ccc(-c2ccccc2)cc1,112*,8,6,103*,91,9,-1
C[C@@H]1CN([C@@H](C)CO)C(=O)c2cc(C#Cc3ccccn3)cnc2O[C@H]1CN(C)Cc1ccncc1,?,22,-4,108*,56,17,17
N#C[C@H]1[C@@H](c2ccc(-c3cccnc3)cc2)[C@@H](CO)N1C(=O)Nc1ccc(F)cc1,105*,-22,28,108*,56,-30,-8
C[C@@H]1CN([C@H](C)CO)C(=O)c2cc(NC(=O)C3CCCCC3)ccc2O[C@@H](C)CCCCO[C@H]1CN(C)Cc1ccccc1,99,-56,-4,nt,nt,nt,nt
CO[C@@H]1CN(C)C(=O)c2cc(NS(C)(=O)=O)ccc2OC[C@@H](C)N(Cc2cccnc2)C[C@@H]1C,33,nt,nt,nt,nt,nt,nt
COc1cccc(CNC(=O)C[C@@H]2C=C[C@@H](NC(=O)C3CC3)[C@H](CO)O2)c1,nt,-5,0,nt,nt,nt,nt
Cc1noc(C)c1NC(=O)N(C)C[C@H]1Oc2ncc(C#CC3CCCC3)cc2C(=O)N([C@H](C)CO)C[C@H]1C,76,5,2,nt,nt,nt,nt
C[C@H]1CN([C@@H](C)CO)C(=O)Cc2cc(N(C)C)ccc2O[C@H]1CN(C)Cc1ccc2c(c1)OCO2,1,23,3,nt,nt,nt,nt
CN(C)C(=O)c1ccc(-c2ccc([C@H]3[C@@H](C#N)N(C(=O)C4CCCC4)[C@H]3CO)cc2)cc1,73,-16,5,nt,nt,nt,nt
COc1cccc(CNC(=O)c2cc3c(c(-c4cccc(-c5cccc(C#N)c5)c4)n2)[C@H](CCO)N([S@@](=O)C(C)(C)C)C3)c1,74,-55,nt,nt,nt,nt,nt
CC(C)NC(=O)N(C)C[C@H]1Oc2cc(C#Cc3cccc(F)c3)ccc2S(=O)(=O)N([C@H](C)CO)C[C@@H]1C,4,-43,6,nt,nt,nt,nt
COc1ccc(C#Cc2ccc3c(c2)[C@@H]2[C@@H](CCN2C(=O)C2CCC2)[C@@H](CO)N3)cc1,nt,-75,31,nt,nt,nt,nt
O=S(=O)(N[C@H]1CC[C@@H](CCNS(=O)(=O)c2ccccc2Cl)O[C@H]1CO)c1ccccc1,-24,9,-10,nt,nt,nt,nt
CN1c2ccc(-c3ccc(F)cc3)cc2[C@H]2[C@H](CCN2C(=O)Cc2cccnc2)[C@@H]1CO,107*,-13,-3,110*,104*,-26,5
SMILES,T cruzi growth-1,Pf Dd2 growth,C diff growth,T cruzi growth-2,T cruzi growth-3,NIH3T3 tox,NIH3T3 tox 2
COc1ccc(S(=O)(=O)Nc2ccc3c(c2)CC(=O)N([C@@H](C)CO)C[C@H](C)[C@H](CN(C)S(=O)(=O)c2ccccc2)O3)cc1,3,-65,16,nt,nt,nt,nt
C[C@@H]1CN([C@@H](C)CO)C(=O)c2cc(NS(=O)(=O)c3ccccc3)ccc2O[C@H]1CN(C)C,-14,0,-5,nt,nt,nt,nt
CCc1cnc(N2[C@H](CO)[C@H](c3ccccc3)[C@@H]2C#N)s1,-8,43,-7,nt,nt,nt,nt
COc1ccc(C#Cc2ccc([C@@H]3[C@H](CO)N4CCCCN(C(=O)Nc5ccc(F)cc5)C[C@@H]34)cc2)cc1,111*,-67,-93*,105*,109*,119*,103*
CC(C)CC#Cc1ccc([C@@H]2[C@H]3CN(C(=O)NC4CCCC4)CC(=O)N3[C@H]2CO)cc1,nt,-69,56,nt,nt,nt,nt
C[C@H](NC(=O)C[C@H]1C[C@@H]2c3cc(NC(=O)Nc4ccc(C(F)(F)F)cc4)ccc3O[C@@H]2[C@H](CO)O1)c1ccccc1,?,-26,12,102*,12,48*,71*
O=C(Nc1cccc(F)c1)N1CCCCN2[C@H](C1)[C@H](c1ccc(-c3ccccc3F)cc1)[C@@H]2CO,110*,16,36,112*,94,11,33*
C[C@@H]1CCCCO[C@H](CN(C)Cc2ccc3c(c2)OCO3)[C@@H](C)CN([C@H](C)CO)C(=O)c2cc(NC(=O)Nc3ccc(F)cc3)ccc2O1,98*,-60,2,112*,-2,-5,9
N#C[C@@H]1[C@H](c2ccc(-c3cccc(F)c3)cc2)[C@H](CO)N1S(=O)(=O)c1cccc(F)c1,102*,-17,11,107*,89,10,54*
C[C@H]1CN([C@@H](C)CO)C(=O)c2cccc(NC(=O)Nc3ccc(C(F)(F)F)cc3)c2O[C@@H]1CN(C)C(=O)Nc1ccc2c(c1)OCO2,38,-3,65,nt,nt,nt,nt
